The full list was thinned out, with hits kept by preference.
Chlamy TAG: increases triacylglycerol in Chlamydomonas reinhardtii; Chlamydomonas reinhardtii TAG, Nile Red fluorescence, 72 h; calls only at 10 µM (by protocol); actives 0.84% (n = 44,000); call rule not given here;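 note: hits raise Nile Red signal meaning more stored TAG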
Starred values were filed as active, the others as inactive.

`O=S(=O)(Nc1ccc(I)cc1)c1ccc2nsnc2c1` gave Chlamy TAG inactive.
For Cc1sc(NC(=O)c2cccs2)c(C(=O)O)c1C the results were Chlamy TAG active.
O=C(NCc1ccncc1)c1c(O)c2ccccc2[nH]c1=O was read as Chlamy TAG inactive.
For COc1ccc(C(=O)Nc2c(C)cccc2C)cc1Cl the results were Chlamy TAG inactive.
`C1=CC2CC1CC2CN1CCOCC1` (stereo unspecified) gave Chlamy TAG inactive.
For Clc1ccc(CN2CCC(N3CCCCCC3)CC2)cc1 the results were Chlamy TAG inactive.
`CC1CC(=O)C2=C(C1)OC(N)=C(C#N)C2c1ccoc1` (stereo unspecified) gave Chlamy TAG inactive.
COc1cc(NC(=O)c2cccc(Br)c2)c(OC)cc1Cl was read as Chlamy TAG inactive.
`Clc1cccc(CN2CCC(N3CCCCCC3)CC2)c1` gave Chlamy TAG inactive.
`O=C(Nc1ccc(OCc2ccccc2)cc1)c1ccncc1` gave Chlamy TAG inactive.
Cc1cc(C)c(OCCN2CCOCC2)c(C)c1 was read as Chlamy TAG inactive.
C=CCC1(NCCO)CCCCC1 was read as Chlamy TAG inactive.
`CC(C)(C)N1C(=O)c2ccc(C(=O)Nc3cccnc3)cc2C1=O` gave Chlamy TAG inactive.
For CCOc1ccccc1C(=O)NCCNC(=O)c1ccccc1OCC the results were Chlamy TAG inactive.
Screening Ic1ccc(OCCCN2CCOCC2)cc1 returned Chlamy TAG inactive.
CN1CCCN(Cc2ccc(-c3ccccc3[N+](=O)[O-])o2)CC1 was read as Chlamy TAG inactive.
C(=C\c1ccccc1)/CN1CCN(c2ncccn2)CC1 was read as Chlamy TAG inactive.
`O=C(Nc1ccccc1C(=O)NCc1ccccc1)c1ccc([N+](=O)[O-])cc1` gave Chlamy TAG active.
For COc1ccccc1CC(=O)NC1CC(C)(C)NC(C)(C)C1 the results were Chlamy TAG inactive.
CSc1ccc(CN2CCC(N3CCCCCC3)CC2)cc1 was read as Chlamy TAG inactive.
`Cc1cc(C)c2c(=O)[nH]c(SCC(=O)c3ccc(Cl)cc3)nc2n1` gave Chlamy TAG inactive.
`COc1ccc(C(=O)c2ccco2)cc1` gave Chlamy TAG inactive.
For COc1ccc(-c2c(C)sc3ncnc(N)c23)cc1OC the results were Chlamy TAG inactive.
COc1ccc([N+](=O)[O-])cc1NC(=O)c1ccc(C(C)C)cc1 was read as Chlamy TAG inactive.
O=C(c1cc([N+](=O)[O-])ccc1N1CCc2ccccc2C1)N1CCOCC1 was read as Chlamy TAG inactive.
For CC(=O)Nc1ccc(S(=O)(=O)NCCNc2ccc(Cl)cc2[N+](=O)[O-])cc1 the results were Chlamy TAG inactive.
`CCOc1ccc(N(C(C)C(=O)NCc2ccccc2OC)S(C)(=O)=O)cc1` (stereo unspecified) gave Chlamy TAG inactive.
CCOc1cccc(N2C(=O)CC(NCc3ccc4c(c3)OCO4)C2=O)c1 (stereo unspecified) was read as Chlamy TAG inactive.
`Cc1ccc(NC(=O)Cc2ccc(Br)cc2)cc1` gave Chlamy TAG inactive.
Screening O=Cc1ccc(Oc2ccc([N+](=O)[O-])cn2)cc1 returned Chlamy TAG inactive.
`C=CCc1cc(C)ccc1OCCCCN1CCN(C)CC1` gave Chlamy TAG inactive.
For CC(O)c1nc2ccccc2n1Cc1ccccc1Cl (stereo unspecified) the results were Chlamy TAG inactive.
For COc1ccccc1NC(=O)C1C(c2ccccc2)=C1c1ccccc1 the results were Chlamy TAG inactive.
C/C=C(\C)CN1CCN(Cc2ccccc2)CC1 was read as Chlamy TAG inactive.
O=c1[nH]c(-c2ccc(Br)cc2)nc2ccccc12 was read as Chlamy TAG inactive.
Screening Cc1ccccc1OCC(O)CN1CCN(CC(O)COc2ccccc2C)CC1 (stereo unspecified) returned Chlamy TAG inactive.
COc1ccc(CNCc2ccc(C)cc2C)c(OC)c1 was read as Chlamy TAG inactive.
COc1ccccc1N1CCN(C2CCN(CC3CC4C=CC3C4)CC2)CC1 (stereo unspecified) was read as Chlamy TAG active.
CC(C)N(Cc1ccccc1)C(=O)c1cccc([N+](=O)[O-])c1 was read as Chlamy TAG inactive.
Screening CCC(C)c1ccccc1OCCOCCN1CCOCC1 (stereo unspecified) returned Chlamy TAG active.
Cc1ccc(NC(=O)CC(C)C)c(NC(=O)CC(C)C)c1 was read as Chlamy TAG active.
For Cc1ccc(C)c(N2CCN(CC3CC4C=CC3C4)CC2)c1 (stereo unspecified) the results were Chlamy TAG active.
CCS(=O)(=O)N1CCN(CC2CC3C=CC2C3)CC1 (stereo unspecified) was read as Chlamy TAG inactive.
Screening Cc1cc(C)c(NC(=O)c2cnccn2)c(C)c1 returned Chlamy TAG inactive.
Screening c1cc2c(cc1CNC1CCCC1)OCO2 returned Chlamy TAG active.
`O=C(NC1CCCCCCC1)c1ccccc1` gave Chlamy TAG inactive.
CCc1ccccc1NC(=O)C1CCN(C(=O)c2cccc(Cl)c2)CC1 was read as Chlamy TAG inactive.
`Cc1cc(Br)ccc1NS(=O)(=O)c1ccc([N+](=O)[O-])cc1` gave Chlamy TAG inactive.
For O=c1c(CN2CCN(Cc3ccc4c(c3)OCO4)CC2)coc2ccccc12 the results were Chlamy TAG inactive.
Screening CCOc1ccc(C(=O)Nc2cccc([N+](=O)[O-])c2)cc1Cl returned Chlamy TAG inactive.
For CCC(=O)c1ccc(OC(=O)N2CCCCC2)cc1 the results were Chlamy TAG inactive.
For Cc1cc(C)c(NC(=O)COc2ccccc2C)c(Cl)c1 the results were Chlamy TAG inactive.
Screening COc1ccc(Br)cc1CN1CCC(N2CCCCC2)CC1 returned Chlamy TAG inactive.
For O=C(Nc1ccc(Br)cc1)c1ccc([N+](=O)[O-])cc1Cl the results were Chlamy TAG inactive.
For CCOc1ccc(CN(C)C2CCN(C)CC2)cc1 the results were Chlamy TAG inactive.
COc1ccccc1Cn1c(C(C)O)nc2ccccc21 (stereo unspecified) was read as Chlamy TAG active.
`C/C(=C\c1ccccc1)CN(C)CCN(C)C` gave Chlamy TAG active.
For COc1cccc(CN2CCN(C(=O)c3cc(OC)c(OC)c(OC)c3)CC2)c1OC the results were Chlamy TAG active.
NNC(=O)C1CCCN(Cc2cccc(Cl)c2)C1 (stereo unspecified) was read as Chlamy TAG inactive.
Screening CC1CCc2c(sc(NC(=O)c3ccccc3[N+](=O)[O-])c2C(N)=O)C1 (stereo unspecified) returned Chlamy TAG inactive.
`CCN(CC)c1cc(C)nc(N)n1` gave Chlamy TAG active.
Screening COc1ccccc1N1CCN(C2CCN(CCCc3ccccc3)CC2)CC1 returned Chlamy TAG inactive.
Screening COc1ccc(OC)c(NC(=O)CSc2nnc(-c3ccc(Cl)cc3Cl)n2N)c1 returned Chlamy TAG inactive.
`C=C(C)CN(CC)C(=O)C1CCN(CC2CC=CCC2)CC1` (stereo unspecified) gave Chlamy TAG active.
For CC(C)(C)c1ccc(OCC(O)CN)cc1 (stereo unspecified) the results were Chlamy TAG inactive.
